Unmarked numbers belong to inactive results. Inconclusive results are not listed. Active and inactive are the calls of the source. Calls follow the shape of the dose curve; as a rule, active = well fitted curve in the direction sought with a large enough effect; inconclusive = small, poorly fitted or top-dose-only effect, or another doubt; inactive = no such curve, though single readings can be large; an effect the other way counts as inactive or inconclusive.

The text below walks through data of PubChem BioAssay (NCATS).

Experiment [1] concerns the target Glutathione peroxidase 1 (Homo sapiens) (UniProt P07203). Description: Primary qHTS Assay for Inhibitors of Recombinant Selenoprotein Glutathione Peroxidase 1 (GPX1) (AID 1845191). Also: nearly all actives have a fitted effect of over 65% in size. As to activity, negative = inhibition: % is scaled to controls: 0 for no effect and ±100 for the full control effect. The procedure, abridged: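 GPX1 10 nM, GR 100 nM, GSH 1 mM, NADPH 0.5 mM, CHP 0.5 mM (final). 30-min cpd preincubation, RT. Ex340/Em450 read t=0, t=15 min.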
Experiment [2] deals with Phospholipid hydroperoxide glutathione peroxidase GPX4 (Homo sapiens) (UniProt P36969). Description: Primary qHTS Assay for Inhibitors of Recombinant Selenoprotein Glutathione Peroxidase 4 (GPX4) (AID 1845192). Also: nearly all actives have a fitted effect of over 65% in size. As to activity change, negative = inhibition: series mostly up to about 50 µM; % is scaled to controls: 0 for no effect and ±100 for the full control effect. The essentials:
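qHTS, GR-coupled: GPX4 200 nM + cpd 30 min RT → GSH 1 mM, NADPH 0.5 mM, GR 100 nM → CHP 0.5 mM start; fluor 340/450 at t0 and t15 min; no-enzyme wells as control.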

Experiment [3] has as its target Luciferin 4-monooxygenase (Photinus pyralis) (UniProt P08659). In words: Primary firefly luciferase (FLuc) qHTS assay for identification of artifact compounds. (AID 1845220). Also: nearly all actives have a fitted effect of over 60% in size.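 As to activity change, negative = inhibition: series mostly up to about 54 µM; plate controls were DMSO vehicle for no effect and no enzyme for full effect.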 The procedure, abridged:
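Reaction readout was CCD-imaged luminescence, taken 5 min after adding 10 nM purified firefly enzyme to compound-treated wells holding 10 uM luciferin and ATP in pH 7.6 buffer.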

Experiment [4] can be described thus: Primary fluorescence-based thiol-reactive (MSTI) qHTS assay for identification of artifact compounds. (AID 1845221). Also: nearly all actives have a fitted effect of over 65% in size. Also: potency is read from the fitted curve at half-maximal effect. As to activity change, negative = thiol reactive: series mostly up to about 54 µM. The essentials: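 Compounds were incubated 1 h at room temperature in the dark with the MSTI probe (4 uM) in PBS pH 7.4, 2% DMSO. Signals were normalized between Acetyl-MSTI and MSTI.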
The subject of experiment [5] is Nanoluciferase (engineered Oplophorus gracilirostris luciferase). In words: Primary Nanoluciferase (NLuc) qHTS assay for identification of artifact compounds. (AID 1845222).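 Also: NLuc secreted into diluted conditioned medium of S16 cells; series mostly up to about 54 µM.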 The essentials:
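Concentration-response data were obtained by luminescence after 5 min with Nano-Glo substrate at 1:100. The enzyme was diluted S16 NLuc-expressing cell medium, preincubated with compound for 15 min at RT. Curves were fitted with a 4-parameter Hill model.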

Experiment [6] is described as follows: Primary redox qHTS assay for identification of artifact compounds. (AID 1845223).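 Also: 0% = DMSO and 100% = reference compound.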 The essentials: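 Redox-cycling detection via DTT (250 uM final) oxidation coupled to Amplex Red (25 uM)/HRP (250 mU/mL) in HBSS. 15 min preincubation plus 30 min after DTT, room temperature. Ex/Em 525/598 nm; 4-parameter Hill fit against DMSO and 10 uM DA3003.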

Sequence of Phospholipid hydroperoxide glutathione peroxidase GPX4 (Homo sapiens) (P36969 whole entry, looked up): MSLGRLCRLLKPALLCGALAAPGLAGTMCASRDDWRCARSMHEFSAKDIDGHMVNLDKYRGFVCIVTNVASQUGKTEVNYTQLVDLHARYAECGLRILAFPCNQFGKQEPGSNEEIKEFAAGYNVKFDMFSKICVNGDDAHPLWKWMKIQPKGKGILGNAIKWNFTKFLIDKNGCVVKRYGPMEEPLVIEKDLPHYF
Sequence of Glutathione peroxidase 1 (Homo sapiens) (P07203 whole entry, looked up): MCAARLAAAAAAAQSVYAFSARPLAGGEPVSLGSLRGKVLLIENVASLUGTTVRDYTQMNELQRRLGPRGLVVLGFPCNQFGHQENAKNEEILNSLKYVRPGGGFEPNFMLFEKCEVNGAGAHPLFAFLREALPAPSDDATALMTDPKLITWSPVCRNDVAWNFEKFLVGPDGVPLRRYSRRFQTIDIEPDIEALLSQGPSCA

For `NC1CCC(N[C@@H]2C[C@H]2c2ccccc2)CC1` (stereo partly drawn), the Potency result in experiment [1], in experiment [2], in experiment [3], in experiment [4], in experiment [5] and in experiment [6] was “inactive” each time.

In the case of `CCCC(N[C@@H](C)C(=O)N1[C@H](C(=O)O)C[C@@H]2CCCC[C@@H]21)C(=O)OCC` (stereo partly drawn), the Potency entry in experiment [1], in experiment [2], in experiment [3], in experiment [4], in experiment [5] and in experiment [6] was “inactive” in each case.

Turning to `CC(C)(C)NCc1cc(Nc2ccnc3cc(Cl)ccc23)c2c(c1O)CCCC2`, the activity, negative = inhibition in experiment [1] is -7.83% [at 0.4 µM]; in experiment [5] it was 1.02% [at 0.464 µM]. For the same molecule, the activity change, negative = inhibition was -7.38% [at 0.409 µM] in experiment [2] and -4.19% [at 0.464 µM] in experiment [3]. For the same molecule, in experiment [4], the activity change, negative = thiol reactive was -13.7% [at 0.461 µM]. Moreover, in experiment [6], the redox activity (% of DA3003) was -4.12% [at 0.461 µM].

Consider `C=C1CC2(C(=O)O)CC1CCC2C1(C)CCCC2(C)C(=O)OC(O)C21` (stereo not drawn), for which the Potency entry in experiment [1], in experiment [2], in experiment [3], in experiment [4], in experiment [5] and in experiment [6] was “inactive” throughout.

With `COc1ccc(/C=C/C(=O)O[C@H]2[C@@H]3C=CO[C@@H](O[C@@H]4O[C@H](CO)[C@@H](O)[C@H](O)[C@H]4O)[C@@H]3[C@@]3(CO)O[C@@H]23)cc1O`, the Potency entry in experiment [1], in experiment [2], in experiment [3], in experiment [5] and in experiment [6] was “inactive” in each case. Also, in experiment [4], the Potency was 11.6 µM (active).

Regarding `COc1cc(/C=C/C(=O)OC(C)(C)C(OC2OC(CO)C(O)C(O)C2O)C(=O)OCc2ccc(OC3OC(CO)C(O)C(O)C3O)cc2)ccc1O` (stereo not drawn), the Potency result in experiment [1], in experiment [2], in experiment [3], in experiment [4], in experiment [5] and in experiment [6] was “inactive” each time.

Regarding `CC(=O)OC(CSC1CCC(=O)OC(C)CCC(=O)C1)C(=O)O` (stereo not drawn), the Potency result in experiment [1], in experiment [2], in experiment [3], in experiment [4], in experiment [5] and in experiment [6] was “inactive” throughout.

As to `CON(C)C(=O)N1N=C(c2cc(F)ccc2F)S[C@@]1(CCCN)c1ccccc1`, the Potency entry in experiment [1], in experiment [2], in experiment [3], in experiment [4], in experiment [5] and in experiment [6] was “inactive” throughout.

Regarding `CCOC(=O)c1ccc(N(C)c2csc(-c3ccccc3)n2)cc1`, the Potency entry in experiment [1], in experiment [2], in experiment [3], in experiment [4], in experiment [5] and in experiment [6] was “inactive” throughout.

Regarding `COc1c2c(c(C)c3c1C(=O)OC3)O[C@@]1(C)C[C@@H](O)[C@]34O[C@](OC)(CC[C@]3(C)[C@H]1C2)OC4(C)C`, the Potency result in experiment [1], in experiment [2], in experiment [3], in experiment [4], in experiment [5] and in experiment [6] was “inactive” each time.

With `O=C(C1CC1)N1CC[C@@H](Cc2n[nH]c(=O)n2-c2ccc(-c3ccc4occc4c3)cc2)C1`, the Potency result in experiment [1], in experiment [2], in experiment [3], in experiment [4], in experiment [5] and in experiment [6] was “inactive” each time.

For `Cc1cc(C)c(S(=O)(=O)N(Cc2ccc(-c3cccc(S(C)(=O)=O)c3)cc2)Cc2ccc(C(F)(F)F)o2)c(C)c1`, the Potency entry in experiment [1], in experiment [2], in experiment [3], in experiment [4], in experiment [5] and in experiment [6] was “inactive” in each case.

Consider `CNC(=O)c1ccc2cc([C@@]3(O)CCn4cncc43)ccc2c1`, for which the Potency entry in experiment [1], in experiment [2], in experiment [3], in experiment [4], in experiment [5] and in experiment [6] was “inactive” in each case.
